Source: PubChem BioAssay (EPA / NIEHS)
Records with an inconclusive call do not appear. Calls of active or inactive are those of the source. The calls were made as follows, unless noted: active = hit-call score of the fitted dose curve at least 0.9, where 1 is the maximum; inconclusive = response in the unintended direction; inactive = score below 0.9.

System: Sodium/Iodide Symporter (NIS), SLC5A5 (gene 6528)
Test: CPHEA_Stoker_NIS_Inhibition_RAIU: CPHEA's Radioactive Iodide Uptake (RAIU) Assay for Sodium/Iodide Symporter (NIS) Inhibition, Stoker and Laws Labs (AID 2283841)
Conditions: not given
Outline: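 hNIS-HEK293T-EPA cells incubated 2 h at room temperature with compound (0.001–100 uM, 0.5% DMSO) and 329 pM final 125I in HBSS/10 mM HEPES, pH 7.4. Intracellular 125I counted; normalised to DMSO maximal uptake, triplicate, three biological replicates.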

Structure (SMILES) | outcome | AC50
CCOc1ccc(N=Nc2ccc(C=Cc3ccc(N=Nc4ccc(OCC)cc4)cc3S(=O)(=O)O)c(S(=O)(=O)O)c2)cc1 | inactive | 
CCCCCCCCCCCCN1CCCCCC1=O | inactive | 
CC(CN=Cc1ccccc1O)N=Cc1ccccc1O (stereo not drawn) | inactive | 
CCc1cc(C(C)(C)C)c(O)c(C(C)(C)C)c1 | inactive | 
C=C1CC[C@H](O)C/C1=C/C=C1\CCC[C@]2(C)[C@@H]([C@H](C)/C=C/[C@H](C)C(C)C)CC[C@@H]12 | inactive | 
[O-]n1ccccc1=S.[O-]n1ccccc1=S.[Zn+2] |  | 18.1 µM (active)
C=C(C)C(=O)OCCOC1CC2CC1C1C=CCC21 (stereo not drawn) | inactive | 
Cc1ccc(S(=O)(=O)Oc2ccc(N=Nc3ccc(-c4ccc(N=Nc5c(O)ccc6cc(S(=O)(=O)O)cc(S(=O)(=O)O)c56)c(C)c4)cc3C)cc2)cc1 | inactive | 
COc1ccc(N=Nc2cc(C)c(N=Nc3ccc(S(=O)(=O)O)cc3)cc2OC)cc1 | inactive | 

System: not listed separately
Test: CPHEA_Stoker_NIS_Cytotoxicity: Cytotoxicity Assessment for CPHEA's Radioactive Iodide Uptake (RAIU) Assay for Sodium/Iodide Symporter (NIS) Inhibition, Stoker and Laws Labs (AID 2283897);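 as to AC50: active means loss of ATP signal versus DMSO meaning cytotoxicity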
Conditions: not given
Outline: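 hNIS-HEK293T-EPA cells, human NIS expressed in HEK293T, treated 2 h with chemicals (0.001–100 uM, 0.5% final DMSO). ATP content read by CellTiter-Glo luminescence; loss of signal analysed relative to DMSO.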

Structure (SMILES) | outcome | AC50
CCOc1ccc(N=Nc2ccc(C=Cc3ccc(N=Nc4ccc(OCC)cc4)cc3S(=O)(=O)O)c(S(=O)(=O)O)c2)cc1 | inactive | 
O=CCc1ccccc1 | inactive | 
CCCCCCCCCCCCN1CCCCCC1=O | inactive | 
CC(CN=Cc1ccccc1O)N=Cc1ccccc1O (stereo not drawn) | inactive | 
CCc1cc(C(C)(C)C)c(O)c(C(C)(C)C)c1 | inactive | 
C=C1CC[C@H](O)C/C1=C/C=C1\CCC[C@]2(C)[C@@H]([C@H](C)/C=C/[C@H](C)C(C)C)CC[C@@H]12 | inactive | 
[O-]n1ccccc1=S.[O-]n1ccccc1=S.[Zn+2] | inactive | 
C=C(C)C(=O)OCCOC1CC2CC1C1C=CCC21 (stereo not drawn) | inactive | 
Cc1ccc(S(=O)(=O)Oc2ccc(N=Nc3ccc(-c4ccc(N=Nc5c(O)ccc6cc(S(=O)(=O)O)cc(S(=O)(=O)O)c56)c(C)c4)cc3C)cc2)cc1 |  | 13 µM (active)
COc1ccc(N=Nc2cc(C)c(N=Nc3ccc(S(=O)(=O)O)cc3)cc2OC)cc1 | inactive | 

Read-out: not listed separately
Test: CEETOX_H295R_11DCORT_noMTC: CeeTox H295R High-throughput Steroidogenesis Assay for 11-Deoxycortisol (11DCORT), maximum tolerated concentration (MTC) filtered results only (AID 2283911; active = hit-call score of the fitted dose curve at least 0.9, where 1 is the maximum; inactive = score below 0.9)
Conditions: actives raise or lower the signal
Outline: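 Forskolin-primed (10 uM, 48 h) H295R adrenal cells are dosed for 48 h at 0.1% DMSO; medium 11-deoxycortisol is quantified by LC-MS/MS against a 7-point standard curve, with activity fitted in both directions versus DMSO.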

Structure (SMILES) | outcome
COc1ccc(OC)c(N=Nc2c(O)ccc3ccccc23)c1 | inactive
CC=Cc1ccc(OC)c(OC)c1 | inactive
C=C[Si]1(C)O[Si](C)(C=C)O[Si](C)(C=C)O[Si](C)(C=C)O1 (stereo not drawn) | inactive

Read-out: not listed separately
Test: CEETOX_H295R_OHPREG_noMTC: CeeTox H295R High-throughput Steroidogenesis Assay for OH-Pregnenolone (OHPREG), maximum tolerated concentration (MTC) filtered results only (AID 2283912; active = hit-call score of the fitted dose curve at least 0.9, where 1 is the maximum; inactive = score below 0.9)
Conditions: actives raise or lower the signal
Outline: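 Steroidogenesis in H295R cells (OECD 456, modified): after 48 h forskolin priming and 48 h chemical treatment, secreted 17alpha-hydroxypregnenolone is measured by HPLC-MS/MS. Activity is fitted in both directions against DMSO; concentrations are not filtered by MTT-based MTC.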

Structure (SMILES) | outcome
COc1ccc(OC)c(N=Nc2c(O)ccc3ccccc23)c1 | inactive
CC=Cc1ccc(OC)c(OC)c1 | inactive
C=C[Si]1(C)O[Si](C)(C=C)O[Si](C)(C=C)O[Si](C)(C=C)O1 (stereo not drawn) | inactive
O=C(Nc1ccc2c(O)c(N=Nc3ccc(N=Nc4ccc(S(=O)(=O)O)cc4)cc3)c(S(=O)(=O)O)cc2c1)c1ccccc1 | inactive

Read-out: not listed separately
Test: CEETOX_H295R_OHPROG_noMTC: CeeTox H295R High-throughput Steroidogenesis Assay for OH-Progesterone (OHPROG), maximum tolerated concentration (MTC) filtered results only (AID 2283914; active = hit-call score of the fitted dose curve at least 0.9, where 1 is the maximum; inactive = score below 0.9)
Conditions: actives raise or lower the signal
Outline: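 Forskolin 10 uM, 48 h prestim → test cmpd in DMSO (0.1% final), 48 h → medium MTBE extraction → LC-MS/MS quant of 17alpha-OH-progesterone. Bidirectional fit vs DMSO; no MTT-based MTC filtering.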

Structure (SMILES) | outcome | AC50
COc1ccc(OC)c(N=Nc2c(O)ccc3ccccc23)c1 | inactive | 
CC=Cc1ccc(OC)c(OC)c1 | inactive | 
C=C[Si]1(C)O[Si](C)(C=C)O[Si](C)(C=C)O[Si](C)(C=C)O1 (stereo not drawn) |  | 87.1 µM (active)
O=C(Nc1ccc2c(O)c(N=Nc3ccc(N=Nc4ccc(S(=O)(=O)O)cc4)cc3)c(S(=O)(=O)O)cc2c1)c1ccccc1 | inactive | 

Read-out: not listed separately
Test: CEETOX_H295R_CORTISOL_noMTC: CeeTox H295R High-throughput Steroidogenesis Assay for Cortisol, maximum tolerated concentration (MTC) filtered results only (AID 2283916; active = hit-call score of the fitted dose curve at least 0.9, where 1 is the maximum; inactive = score below 0.9)
Conditions: actives raise or lower the signal
Outline: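 Cortisol secretion measured by LC-MS/MS after 48 h chemical treatment (final 0.1% DMSO) of forskolin-primed (10 uM, 48 h) H295R cells; gain or loss fitted relative to DMSO, without maximum-tolerated-concentration filtering.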

Structure (SMILES) | outcome
COc1ccc(OC)c(N=Nc2c(O)ccc3ccccc23)c1 | inactive
CC=Cc1ccc(OC)c(OC)c1 | inactive
C=C[Si]1(C)O[Si](C)(C=C)O[Si](C)(C=C)O[Si](C)(C=C)O1 (stereo not drawn) | inactive

Read-out: not listed separately
Test: CEETOX_H295R_DOC_noMTC: CeeTox H295R High-throughput Steroidogenesis Assay for DOC, maximum tolerated concentration (MTC) filtered results only (AID 2283918; active = hit-call score of the fitted dose curve at least 0.9, where 1 is the maximum; inactive = score below 0.9)
Conditions: actives raise or lower the signal
Outline: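 11-Deoxycorticosterone secreted by human adrenal H295R cells quantified by HPLC-MS/MS after 48 h chemical exposure (0.1% DMSO), following 48 h 10 uM forskolin prestimulation. Concentrations not filtered by MTT-derived MTC; bidirectional fitting.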

Structure (SMILES) | outcome
COc1ccc(OC)c(N=Nc2c(O)ccc3ccccc23)c1 | inactive
CC=Cc1ccc(OC)c(OC)c1 | inactive
C=C[Si]1(C)O[Si](C)(C=C)O[Si](C)(C=C)O[Si](C)(C=C)O1 (stereo not drawn) | inactive

Read-out: not listed separately
Test: CEETOX_H295R_PROG_noMTC: CeeTox H295R High-throughput Steroidogenesis Assay for Progesterone (PROG), maximum tolerated concentration (MTC) filtered results only (AID 2283920; active = hit-call score of the fitted dose curve at least 0.9, where 1 is the maximum; inactive = score below 0.9)
Conditions: actives raise or lower the signal
Outline: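 H295R cells; forskolin 10 uM x 48 h prestim; test cpd 48 h, 0.1% DMSO final; media progesterone via LC-MS/MS; bidirectional fit vs DMSO; no MTT-based MTC filter applied.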

Structure (SMILES) | outcome
COc1ccc(OC)c(N=Nc2c(O)ccc3ccccc23)c1 | inactive
C=C[Si]1(C)O[Si](C)(C=C)O[Si](C)(C=C)O[Si](C)(C=C)O1 (stereo not drawn) | inactive
O=C(Nc1ccc2c(O)c(N=Nc3ccc(N=Nc4ccc(S(=O)(=O)O)cc4)cc3)c(S(=O)(=O)O)cc2c1)c1ccccc1 | inactive

Molecular target: PGR (gene 5241) (UniProt P06401)
Sequence (P06401 whole entry, looked up): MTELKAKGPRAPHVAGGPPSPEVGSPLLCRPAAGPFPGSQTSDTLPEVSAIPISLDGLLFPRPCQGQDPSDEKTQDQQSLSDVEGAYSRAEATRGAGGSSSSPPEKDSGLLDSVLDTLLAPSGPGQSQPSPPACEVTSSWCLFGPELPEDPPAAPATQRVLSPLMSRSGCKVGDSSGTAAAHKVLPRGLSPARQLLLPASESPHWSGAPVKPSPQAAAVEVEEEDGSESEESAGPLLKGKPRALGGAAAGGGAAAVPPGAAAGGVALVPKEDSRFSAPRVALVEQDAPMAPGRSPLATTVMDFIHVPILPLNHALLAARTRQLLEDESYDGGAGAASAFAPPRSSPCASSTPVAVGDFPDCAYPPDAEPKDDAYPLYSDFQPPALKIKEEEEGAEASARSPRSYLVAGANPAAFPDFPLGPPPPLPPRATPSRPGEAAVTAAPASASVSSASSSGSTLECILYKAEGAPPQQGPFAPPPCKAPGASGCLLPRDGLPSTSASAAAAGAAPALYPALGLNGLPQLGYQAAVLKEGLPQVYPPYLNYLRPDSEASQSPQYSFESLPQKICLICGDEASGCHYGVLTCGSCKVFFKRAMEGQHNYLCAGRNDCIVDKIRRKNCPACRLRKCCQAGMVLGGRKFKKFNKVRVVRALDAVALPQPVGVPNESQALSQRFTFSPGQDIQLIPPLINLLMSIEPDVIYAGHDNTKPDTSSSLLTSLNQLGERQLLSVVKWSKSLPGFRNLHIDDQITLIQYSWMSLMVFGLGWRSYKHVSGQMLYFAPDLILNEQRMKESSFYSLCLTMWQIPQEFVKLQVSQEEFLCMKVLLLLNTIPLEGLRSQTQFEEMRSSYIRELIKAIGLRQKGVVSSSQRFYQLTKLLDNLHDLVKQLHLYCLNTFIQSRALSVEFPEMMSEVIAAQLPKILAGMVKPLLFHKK
Test: TOX21_PR_BLA_Followup_Antagonist_ratio: Tox21 HEK293 Progesterone Receptor (PR) Antagonism Beta-lactamase Follow-Up Assay, Ratio (AID 2283934)
Conditions: not given
Outline: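 PR-UAS-bla HEK293T cells in medium with 2% charcoal-stripped FBS were treated with compounds plus 1 nM (final) promegestone (R5020) for 16 hr at 37C. LiveBLAzer B/G FRET substrate was then added for 2 h at room temperature; signal is cleaved/uncleaved substrate ratio versus DMSO.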

Structure (SMILES) | AC50 | outcome
CCCOC(=O)c1c(Cl)c(Cl)c(Cl)c(Cl)c1C(=O)OCCC | 9.87 µM (active) | 
O=C(Nc1ccc2c(c1)Cc1ccccc1-2)C(F)(F)F | 19.6 µM (active) | 
CCOC(=O)C(C#N)=C(c1ccccc1)c1ccccc1 | 15.2 µM (active) | 
N#Cc1ccc(CC(=O)c2cccc(C(F)(F)F)c2)cc1 | 46.1 µM (active) | 
C=C1CC[C@H](O)C/C1=C/C=C1\CCC[C@]2(C)[C@@H]([C@H](C)/C=C/[C@H](C)C(C)C)CC[C@@H]12 |  | inactive

System: not listed separately
Test: TOX21_PR_BLA_Followup_Agonist_viability: Viability Assessment in the Tox21 HEK293 Progesterone Receptor (PR) Agonism Beta-lactamase Follow-Up Assay (AID 2283935);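 also: signal loss means lower viability so actives are cytotoxic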
Conditions: not given
Outline: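 PR-UAS-bla HEK293T cells in 2% charcoal-stripped FBS medium, compound added after 6 hr plating, 16 hr at 37C/5% CO2. After bla FRET read, CellTiter-Glo added; luminescence read after 30 min at room temperature; signal loss marks cytotoxicity.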

Structure (SMILES) | outcome
CCCOC(=O)c1c(Cl)c(Cl)c(Cl)c(Cl)c1C(=O)OCCC | inactive
O=C(Nc1ccc2c(c1)Cc1ccccc1-2)C(F)(F)F | inactive
CCOC(=O)C(C#N)=C(c1ccccc1)c1ccccc1 | inactive
N#Cc1ccc(CC(=O)c2cccc(C(F)(F)F)c2)cc1 | inactive

System: not listed separately
Test: TOX21_PR_BLA_Followup_Antagonist_viability: Viability Assessment in the Tox21 HEK293 Progesterone Receptor (PR) Antagonism Beta-lactamase Follow-Up Assay (AID 2283936);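 also: hits lower the luminescence signal meaning cytotoxicity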
Conditions: not given
Outline: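 PR-UAS-bla HEK293T cells (3,000/well, 2% charcoal-stripped FBS) given compound plus R5020 agonist, 16 h at 37C. CellTiter-Glo added after bla read, 30 min at room temperature; luminescence loss indicates cytotoxicity.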

Structure (SMILES) | outcome
CCCOC(=O)c1c(Cl)c(Cl)c(Cl)c(Cl)c1C(=O)OCCC | inactive
O=C(Nc1ccc2c(c1)Cc1ccccc1-2)C(F)(F)F | inactive
CCOC(=O)C(C#N)=C(c1ccccc1)c1ccccc1 | inactive
N#Cc1ccc(CC(=O)c2cccc(C(F)(F)F)c2)cc1 | inactive
C=C1CC[C@H](O)C/C1=C/C=C1\CCC[C@]2(C)[C@@H]([C@H](C)/C=C/[C@H](C)C(C)C)CC[C@@H]12 | inactive
